Test results from paper PMC5540273 (PLoS ONE, 2017).

Key:
Conditions in all cases: concentration: 1 μM, replicates: in singlicate; n = 1
MAPKAPK5 = tested on: MAPKAPK5
MARK1 = tested on: MARK1
MARK2 = tested on: MARK2
MARK3 = tested on: MARK3
MARK4 = tested on: MARK4
MAST1 = tested on: MAST1
MEK1 = tested on: T1, MEK1
T1 construct: gene MAP2K1

MEK2 = tested on: T2, MEK2
T2 construct: gene MAP2K2

MEK3 = tested on: T3, MEK3
T3 construct: gene MAP2K3

MEK4 = tested on: T4, MEK4
T4 construct: gene MAP2K4

MEK5 = tested on: T5, MEK5
T5 construct: gene MAP2K5

MEK6 = tested on: T6, MEK6
T6 construct: gene MAP2K6

MELK = tested on: MELK
MERTK = tested on: MERTK
MET = tested on: MET
MINK = tested on: T7, MINK
T7 construct: gene MINK1

MKK7 = tested on: MKK7
MKNK1 = tested on: MKNK1
MKNK2 = tested on: MKNK2
MLCK = tested on: T8, MLCK
T8 construct: gene MYLK3
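Further: KINOMEscan kinase panel screen.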

| SMILES | %Inh (MAPKAPK5) [%] | %Inh (MARK1) [%] | %Inh (MARK2) [%] | %Inh (MARK3) [%] | %Inh (MARK4) [%] | %Inh (MAST1) [%] | %Inh (MEK1) [%] | %Inh (MEK2) [%] | %Inh (MEK3) [%] | %Inh (MEK4) [%] | %Inh (MEK5) [%] | %Inh (MEK6) [%] | %Inh (MELK) [%] | %Inh (MERTK) [%] | %Inh (MET) [%] | %Inh (MINK) [%] | %Inh (MKK7) [%] | %Inh (MKNK1) [%] | %Inh (MKNK2) [%] | %Inh (MLCK) [%] |
| --- | --- | --- | --- | --- | --- | --- | --- | --- | --- | --- | --- | --- | --- | --- | --- | --- | --- | --- | --- | --- |
| Cc1ccc(C)c(NC(=O)NC2CCN(c3ccnc(Nc4ccc(F)cc4)n3)C2)c1 (centres unmarked) [GSK1379720] | 0 | 0 | 0 | 0 | 0 | 35 | 0 | 0 | 0 | 4 | 50 | 0 | 0 | 21 | 0 | 0 | 0 | 0 | 0 | 22 |
| COc1cc(Nc2nccc(N3CCC(NC(=O)c4cc5ccccc5s4)C3)n2)cc(OC)c1OC (centres unmarked) [GSK1379760] | 1 | 7 | 12 | 0 | 22 | 1 | 7 | 0 | 3 | 0 | 88 | 0 | 15 | 45 | 31 | 0 | 38 | 30 | 21 | 0 |
| Cl.Cl.NCC(NCc1ccc(-c2ccnc3[nH]ccc23)s1)c1ccccc1 (centres unmarked) [GSK1321565] | 0 | 0 | 0 | 0 | 0 | 11 | 0 | 0 | 49 | 18 | 43 | 4 | 64 | 74 | 0 | 51 | 0 | 2 | 65 | 6 |
| COc1cccc(C(=O)Nc2cccc(Oc3ccc4nc(NC(=O)C5CC5)cn4n3)c2)c1 | 0 | 17 | 0 | 0 | 10 | 0 | 28 | 43 | 15 | 0 | 98.2 | 0 | 35 | 57 | 20 | 63 | 0 | 4 | 0 | 0 |
| Cl.Cl.NCC(NC(=O)c1cc(-c2ccccc2)c(-c2ccnc3[nH]ccc23)s1)c1ccccc1 (centres unmarked) [GSK1321561] | 0 | 0 | 0 | 11 | 3 | 0 | 5 | 0 | 51 | 42 | 19 | 6 | 37 | 44 | 3 | 90.7 | 17 | 20 | 19 | 40 |
| C[C@@H](Oc1cc(-n2cnc3cc(-c4ccnc(NCCS(C)(=O)=O)c4)ccc32)sc1C(N)=O)c1ccccc1Cl [GSK907232] | 0 | 11 | 34 | 43 | 20 | 6 | 0 | 0 | 0 | 26 | 56 | 0 | 0 | 90.9 | 36 | 1 | 0 | 0 | 7 | 0 |
| CN(C)S(=O)(=O)c1cc(-c2ccc3nccc(-c4cccc(S(N)(=O)=O)c4)c3c2)cnc1N [GSK1669921] | 8 | 0 | 0 | 0 | 0 | 0 | 7 | 0 | 0 | 27 | 56 | 0 | 0 | 33 | 0 | 19 | 0 | 0 | 4 | 0 |
| Cl.c1ccc(-c2ccc3c(Nc4ccc5[nH]ncc5c4)ccnc3c2)nc1 [GW440137] | 0 | 0 | 0 | 0 | 15 | 0 | 0 | 5 | 0 | 0 | 89 | 0 | 15 | 0 | 0 | 43 | 0 | 5 | 18 | 15 |
| Cl.c1ccc(-c2ccc3c(Nc4ccc5[nH]ccc5c4)ccnc3c2)nc1 [GW440138] | 0 | 0 | 0 | 0 | 0 | 0 | 0 | 0 | 0 | 0 | 83 | 0 | 0 | 34 | 0 | 75 | 0 | 2 | 0 | 0 |
| COc1ccc(Nc2nccc(N3CCC(NC(=O)Nc4cccc(OC)c4)C3)n2)cc1 (centres unmarked) [GSK1379742] | 0 | 0 | 0 | 0 | 0 | 23 | 0 | 0 | 0 | 24 | 46 | 0 | 7 | 19 | 0 | 0 | 0 | 3 | 0 | 0 |
| Cn1cc(-c2ccc3c(c2)CCN3C(=O)Cc2cccc(Cl)c2)c2c(N)ncnc21 [GSK2606590] | 0 | 2 | 2 | 3 | 11 | 0 | 19 | 0 | 0 | 33 | 99.8 | 0 | 0 | 79 | 45 | 0 | 28 | 21 | 23 | 6 |
| COc1ccc(-c2coc3ccc(-c4nnc(SCc5ccc(OC)c(C(F)(F)F)c5)o4)cc23)cc1 | 23 | 5 | 2 | 0 | 4 | 13 | 13 | 22 | 10 | 30 | 4 | 0 | 20 | 11 | 13 | 26 | 14 | 0 | 1 | 0 |
| CCCCc1nn2ncccc2c1-c1ccnc(Nc2ccc(N3CCN(C)CC3)cc2)n1 [GW684941] | 0 | 0 | 0 | 32 | 0 | 31 | 0 | 0 | 0 | 32 | 98.9 | 0 | 0 | 56 | 8 | 43 | 0 | 9 | 64 | 0 |
| O=C(Nc1n[nH]c2nc(-c3ccc(O)cc3)ccc12)C1CC1 [SB-710363] | 4 | 0 | 38 | 0 | 0 | 36 | 0 | 8 | 36 | 10 | 81 | 0 | 46 | 8 | 0 | 72 | 0 | 43 | 54 | 57 |
| CN(C)Cc1ccc(-c2ccc3c(Nc4ccc(Oc5ccccn5)cc4)ccnc3c2)o1 [GW567148] | 0 | 2 | 0 | 0 | 13 | 11 | 94.7 | 96.8 | 0 | 26 | 100 | 0 | 0 | 38 | 12 | 36 | 0 | 0 | 38 | 0 |
| COc1cc2c(cc1OCCN1CCNCC1)ncc1c3ccc(C#N)cc3[nH]c21 | 0 | 0 | 8 | 0 | 0 | 83 | 34 | 57 | 34 | 18 | 99.6 | 0 | 35 | 0 | 5 | 86 | 12 | 100 | 99 | 97.5 |
| Cc1ccc(C(=O)N2CC[C@@H](O)C2)cc1-n1c(C)cc(OCc2ccc(F)cc2F)c(Br)c1=O | 0 | 0 | 0 | 0 | 0 | 0 | 0 | 36 | 0 | 0 | 0 | 0 | 0 | 0 | 0 | 0 | 0 | 0 | 0 | 0 |
| O=C(NC1CCN(c2ccnc(Nc3ccc(F)cc3)n2)C1)c1cc2ccccc2s1 (centres unmarked) [GSK1379716] | 0 | 0 | 0 | 0 | 10 | 0 | 0 | 4 | 0 | 20 | 8 | 1 | 0 | 38 | 0 | 0 | 0 | 3 | 7 | 8 |
| CCn1c(-c2nonc2N)nc2c(C#CC(C)(C)O)nc(OC[C@H](N)c3ccccc3)cc21 [GSK943949] | 7 | 54 | 0 | 0 | 37 | 4 | 1 | 0 | 69 | 15 | 0 | 0 | 63 | 21 | 0 | 5 | 0 | 5 | 0 | 34 |
